VACV Venus inh – qHTS for Stage-Specific Inhibitors of Vaccinia Orthopoxvirus: Venus Reporter Primary qHTS; Vaccinia virus Venus reporter expression, fluorescence; Potency, µM (titrated, usually from 36.5 µM), inactives show top-dose activity change, negative = inhibition, hits mostly inhibitors; 0.46% of 330,000 active; calls by dose curve; tested in A549 cells; also: potency is read from the fitted curve at half-maximal effect; nearly all actives have a fitted effect of over 30% in size
FMDV antiviral – High Throughput Screening for Foot and Mouth Disease Virus Antivirals | AID 1159524, 2015 | 1.2% of 410,000 active | Potency, µM (highest dose often 57.9 µM), inactives show at the highest dose activity change, negative = inhibition, usual class: inhibitors | FMDV antiviral cell-based qHTS; calls by dose curve; tested in HEK293T cells; also: read-out not given here; potency is read from the fitted curve at half-maximal effect; nearly all actives have a fitted effect of over 45% in size
HCMV antiviral – qHTS Assay for inhibitors of the human cytomegalovirus (HCMV) | HFF cells, HCMV-luciferase reporter, 72 h; hits give low values | activity change, negative = inhibition, % at 57.5 µM | 4.5% of 410,000 active | AID 1259415, 2018; in the data active = activity change below about -60%; inconclusive = no clear call, values can overlap the other calls; inactive = above about -39%
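Steps: HFFs plated, 16 h 37C; compounds added; HCMV-luciferase added to MOI 1 PFU/cell; 72 h 37C; OneGlo reagent, 5 min room temperature; luminescence read, normalized to controls.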
Vaccinia mCherry – qHTS for Stage-Specific Inhibitors of Vaccinia Orthopoxvirus: mCherry Reporter Primary qHTS. Vaccinia virus mCherry reporter infection, fluorescence. Potency, µM (series often up to 36.5 µM), without a hit: top-dose activity change, negative = inhibition, actives largely listed as inhibitors. 0.63% of 310,000 active; calls by dose curve; tested in A549 cells; also: potency is read from the fitted curve at half-maximal effect; nearly all actives have a fitted effect of over 35% in size
Sm TGR block – qHTS Assay for the Inhibitors of Schistosoma Mansoni Peroxiredoxins; Schistosoma mansoni thioredoxin glutathione reductase (TGR), Q962Y6; purified TGR, DTNB reduction, TNB absorbance 405 nm; Potency, µM (doses to about 114 µM), for the others: at the highest dose activity change, negative = inhibition, most hits filed as inhibitors; 3% of 360,000 active; AID 485364, 2010; also: potency is read from the fitted curve at half-maximal effect; nearly all actives have a fitted effect of over 60% in size
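TGR 20 nM + NADPH 100 uM (dispensed conc.), cpd preinc 15 min RT; start with NADPH (500 uM addition) then DTNB (15 mM addition). Kinetic TNB absorbance, 405 nm filter. Four-parameter Hill fit across titration.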
HCV inh – qHTS Assay for Inhibitors of Hepatitis C Virus (HCV); Potency, µM (series often up to 41.8 µM), for inactives: at the highest dose activity change, negative = inhibition, most hits filed as inhibitors; Huh7.5.1 HCVcc-Cre infection, luciferase reporter, 44 h; 3.4% of 340,000 active; AID 651820, 2012; also: potency is read from the fitted curve at half-maximal effect
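Whole-lifecycle infectious HCVcc-Cre system; cells 1,000/well, compound then virus (~0.5 moi) added 4 h after plating, 44 h culture. Luciferase read 15 sec following 15 min substrate incubation, room temp.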
* = called active by the depositor; i = inactive; ? = inconclusive; nt = no result given; + = active, no number; ! = a repeat was not active; [ ] = another dose, or the depositor's remark. Sampled rows, rich in hits. Any-hit rate of the full collection: about 9.3%. Unless noted, calls follow the shape of the dose curve; as a rule, active = well fitted curve in the direction sought with a large enough effect; inconclusive = small, poorly fitted or top-dose-only effect, or another doubt; inactive = no such curve, though single readings can be large; an effect the other way counts as inactive or inconclusive. % is scaled to controls: 0 for no effect and ±100 for the full control effect.

SMILES | VACV Venus inh | FMDV antiviral | HCMV antiviral | Vaccinia mCherry | Sm TGR block | HCV inh
Cc1cc(C)c2nc(NC(=O)c3ccc(OCC4CCCO4)cc3)sc2c1 (centres undefined) | nt | -22.4% | ? | nt | 2.2% | ?
CCO/C(=C/c1sc2ccc(OC)cc2[n+]1CCCS(=O)(=O)[O-])CC | nt | -19.4% | 14.8 | nt | -7.1% | 10.6%
CC(=O)N1CCN(c2ccc(NC(=O)c3ccc4c(c3)OCCO4)cc2)CC1 | -12.3% | nt | -23.2 | i | 8.2% | 1.5%
CC(C)CCNC(=O)c1cc2c(=O)[nH]c3ccccc3c2s1 | nt | 19.0% | -30.0 | nt | 4.5% | -3.7%
CCn1c(=O)c2cc(C(=O)NCCc3cccc(C)c3)sc2c2ccccc21 | -16.3% | -8.5% | -20.4 | -15.0% | -5.3% | nt
Cc1ccccc1NC(=O)c1sc(Cl)nc1C | ? | -2.5% | -7.3 | 10µM* | -2.4% | 3.6%
CCOC(=O)c1sc(NC(=O)c2c(C)nn(Cc3ccccc3)c2C)cc1C | ? | -24.4% | -36.0 | ? | -8.8% | 17.8µM*
O=c1[nH]c(CN2CCCC2)nc2sc3c(c12)CCC3 | -12.6% | -0.8% | -0.4 | -1.3% | -24.9% | 3.7%
COc1ccc2cc(C3NC(=O)c4ccccc4N3)c(Cl)nc2c1 (centres undefined) | nt | 0.0% | -19.7 | nt | 6.3% | -10.4%
CCOc1ccc2nc3cc(N=Nc4ccc(N)nc4N)ccc3c(N)c2c1 | -4.9% | -8.6% | nt | -1.4% | nt | 11.2µM*
CC(=O)Nc1cnn(Cc2ccc(Br)cc2)c1 | nt | -16.6% | 22.3 | nt | -12.2% | 28.1%
O=C(c1ccoc1)N1CCN(c2cc(-c3ccncc3)nc3cc(-c4cccc(Cl)c4)nn23)CC1 | -18.1% | ? | -13.7 | -0.9% | nt | nt
CCCOc1nc(N)c(C#N)c(-c2ccccc2F)c1C#N | -22.0% | -5.8% | -21.1 | -24.8% | 1.3% | 35.5µM*
Cc1cc(C)nc(NC(=O)Cc2ccc([N+](=O)[O-])cc2)c1 | -1.4% | -23.8% | -27.1 | -17.7% | 5.4% | -13.2%
Cc1cc(=O)oc2c1ccc1oc(/C(=N/O)c3ccccc3)c(C)c12 | nt | ? | 13.8 | nt | 5.5% | 6.31µM*
O=C1/C(=C\c2ccc(O)c(O)c2)SC(=S)N1Cc1ccccc1 | i | -19.8% | ? | i | -27.2% | ?
COc1ccc(S(=O)(=O)N2CCCN(CC(=O)Nc3ccc(OC)c(Cl)c3)CC2)cc1 | -13.0% | -7.0% | 16.1 | -18.9% | 31.6µM* | -7.2%
O=C(N/N=C/c1ccc([N+](=O)[O-])s1)C(O)c1ccccc1 (centres undefined) | nt | 43.2% | -91.0* | nt | 31.6µM* | 7.08µM*
CC(=O)c1cccc(NC(=O)c2cccc(NC(=O)c3ccco3)c2)c1 | -7.5% | -9.9% | 16.3 | i | -18.7% | -0.9%
Cc1ccccc1CN1C(=O)/C(=C\c2ccc(C(=O)NCCN3CCOCC3)cc2)Sc2ccccc21 | -17.4% | 0.0% | -26.8 | ? | -1.7% | ?
Cc1ccc(CNC(=O)C2c3ccccc3C(=O)N3CCc4ccccc4C23)o1 (centres undefined) | nt | -13.9% | -4.7 | nt | 5.62µM* | -23.2%
CC(C)(C)NCC(O)c1ccc(O)c(CO)c1 (centres undefined) | -12.7% | 4.6% | nt | -25.5% | nt | nt
COc1ccc(-c2csc(NC(=O)c3ccccc3S(C)(=O)=O)n2)cc1 | -7.1% | 25.1µM* | ? | i | -4.5% | ?
Cc1ccc(CN2C(=O)c3ccccc3Sc3ccc(C(=O)N4CCC5(CC4)OCCO5)cc32)cc1 | -15.2% | 2.6% | ? | -23.3% | -7.2% | nt
O=C(NCc1ccco1)c1ccc2c(c1)N(Cc1c(F)cccc1Cl)C(=O)c1ccccc1S2 | -19.7% | -1.6% | -25.7 | -21.5% | -10.0% | nt
SMILES | VACV Venus inh | FMDV antiviral | HCMV antiviral | Vaccinia mCherry | Sm TGR block | HCV inh
Cc1ccc2nc(Cl)c(C3CC(c4ccco4)=NN3C(=O)CCCC(=O)O)cc2c1 (centres undefined) | -16.4% | -22.7% | ? | -8.4% | 35.5µM* | ?
O=C(Nc1cccc(S(=O)(=O)NC2=NCCCCC2)c1)c1cc(-c2ccc(Cl)cc2)nc2ccccc12 | -16.8% | -6.2% | -38.1 | ? | 5.9% | ?
Cc1ccc(/C=C/C(=O)Nc2ccccc2C(N)=O)cc1 | -13.6% | -18.7% | 68.9 | -1.8% | 5.1% | -1.3%
Cc1ccc(NC(=O)c2nc[nH]c2C(=O)N2CCN(C(=O)OC(C)(C)C)CC2)cc1 | -16.2% | -7.5% | -25.6 | i | 0.0% | 4.5%
Cc1nn(C)cc1NC(=O)CCSc1nc(-c2ccco2)cc(C(F)(F)F)n1 | -19.3% | 0.0% | ? | nt | -30.5% | 11.2µM*
CCCNC(=O)C1(C)CCCN(Cc2cccs2)C1 (centres undefined) | 9.3% | -13.6% | ? | i | nt | nt
COc1ccc(C=C(C#N)C(=O)c2ccccc2)cc1 | -10.1% | -15.0% | 42.2 | -1.1% | nt | nt
N#Cc1nc(-c2ccco2)oc1N1CCc2ccccc2C1 | nt | 17.1% | -7.0 | nt | 50.1µM* | ?
Cc1cc(C)n2nc(SCC(=O)Nc3ccccc3)nc2n1 | -12.9% | -9.9% | -63.3*! | -4.0% | 1.8% | 0.7%
Cc1ccc(-c2[nH]ncc2/C=C(\C#N)C(=O)NC2CCCCC2)cc1 | ? | ? | -19.2 | ? | -1.7% | ?
CCOC(=O)c1c(NC(=O)CSc2nnc(N)s2)sc(C)c1-c1ccc(C)cc1 | nt | ? | ? | nt | -8.4% | 25.1µM*
CCCCC(=O)Nc1cccc(NC(=O)c2ccc(Br)cc2)c1 | nt | 26.9% | -23.1 | nt | 2.4% | ?
CCC(C)NS(=O)(=O)c1ccc(S(=O)(=O)N2CCCC3(CCCCC3)C2)cc1 (centres undefined) | nt | ? | -35.2 | nt | -16.3% | 10µM*
CC1(C)[C@H]2CC=C(CN3CCC(N4CCC(C(=O)N5CCCC5)CC4)CC3)[C@@H]1C2 | -16.2% | -16.2% | -34.1 | ? | -2.8%[57.1 µM] | 31.6µM*
Cc1ccccc1NC(=O)C1CCN(S(=O)(=O)c2c(C)noc2/C=C/c2ccco2)CC1 | -11.1% | -18.8% | -15.5 | -4.6% | -35.2% | nt
Cc1cc(-n2c(C)cc(C(=O)CSc3nnnn3-c3ccccc3)c2C)no1 | -8.9% | -27.2% | -9.9 | -17.1% | -27.0% | 8.91µM*
O=C(CSc1nc2ncccc2[nH]1)c1cccc([N+](=O)[O-])c1 | -19.8% | -27.9% | -65.6* | ? | -20.0% | ?
CC(=O)Nc1ccc(NC(=O)CN2C(=O)CC(c3ccco3)Sc3ccccc32)cc1 (centres undefined) | 6.6% | -6.5% | -105.1* | 6.2% | -1.1% | nt

Source: PubChem (National Center for Advancing Translational Sciences (NCATS))
